High-throughput results deposited in PubChem BioAssay by National Center for Advancing Translational Sciences (NCATS).
Akt phos inh = Akt phosphorylation inhibition. Neuro2A IGF-stimulated pAkt S473 HTRF, 20 min; stronger effect = lower value. activity change, % for hits at 50 µM. 0.32% of 360,000 active; in the data active = activity change below about -80%; inconclusive = mostly about -51% to -80%
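Neuro2A cells in DMEM with 0.5% FBS, overnight at 37 deg C, given compound at single 50 µM final, then IGF (6 nM final) for 20 min at 37 deg C. Lysed; phospho-Akt Ser473 by HTRF after 24 h, 665/615 ratio.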
RXFP1 antagonist = RXFP1 (human) relaxin receptor antagonism; AID 1259400; 0.59% of 350,000 active; HEK293-RXFP1, relaxin-stimulated cAMP HTRF, 30 min; stronger effect = lower value; activity change, negative = inhibition, % at 57.5 µM;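 active = activity change of -60% or lower, but not beyond a set lower limit; inconclusive = change between -60% and -40%, or beyond the set limit; inactive = change above -40%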
Target sequence (Q9HBX9 whole entry, looked up): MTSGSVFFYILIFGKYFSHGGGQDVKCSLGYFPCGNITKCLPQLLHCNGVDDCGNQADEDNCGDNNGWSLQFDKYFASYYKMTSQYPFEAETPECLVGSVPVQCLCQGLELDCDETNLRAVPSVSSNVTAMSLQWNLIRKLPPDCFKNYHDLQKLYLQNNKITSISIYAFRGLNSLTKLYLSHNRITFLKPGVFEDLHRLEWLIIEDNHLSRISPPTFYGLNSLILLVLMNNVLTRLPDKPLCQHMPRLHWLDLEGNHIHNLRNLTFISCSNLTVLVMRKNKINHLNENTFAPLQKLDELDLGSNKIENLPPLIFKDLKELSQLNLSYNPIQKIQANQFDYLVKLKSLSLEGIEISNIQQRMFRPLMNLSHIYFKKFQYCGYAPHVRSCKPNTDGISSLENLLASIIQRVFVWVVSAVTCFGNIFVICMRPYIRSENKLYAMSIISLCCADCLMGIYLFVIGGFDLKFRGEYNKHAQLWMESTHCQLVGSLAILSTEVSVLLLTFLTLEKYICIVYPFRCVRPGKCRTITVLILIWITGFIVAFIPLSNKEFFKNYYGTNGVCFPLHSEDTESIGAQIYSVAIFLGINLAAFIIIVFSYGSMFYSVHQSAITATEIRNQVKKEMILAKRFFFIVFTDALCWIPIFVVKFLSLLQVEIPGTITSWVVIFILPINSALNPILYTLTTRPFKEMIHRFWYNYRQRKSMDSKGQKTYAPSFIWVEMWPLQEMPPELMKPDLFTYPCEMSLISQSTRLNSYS
gsp antagonist = gsp mutant antagonism. gsp-mutant cells, cAMP HTRF, 30 min. Potency, µM (titrated, usually from 76.9 µM), actives largely listed as inhibitors. 0.4% of 340,000 active. AID 624288; calls by dose curve; cell line not stated here;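 note: intracellular cAMP measured with PDE inhibitor Ro 20-1724 present during compound exposure; nearly all actives have a fitted effect of over 65% in size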
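Cells, 2000/well, grown 16–24 h in DMEM 10% FBS with 0.5 mg/ml G418, then compounds plus […] (300 uM addition stock), 30 min at 37C. cAMP read by HTRF (cAMP-d2 and anti-cAMP antibody-K in lysis buffer) after 30 min RT.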
gsp ag = agonists of gsp mutant (McCune-Albright syndrome). gsp mutant cells, cAMP HTRF, 30 min. Potency, µM (highest dose often 76.9 µM), actives largely listed as activators. 0.13% of 340,000 active. AID 624287; active = well fitted activation curve with a large enough effect; inconclusive = small, poorly fitted or top-dose-only effect, or another doubt; inactive = no such curve, though single readings can be large or run the other way; cell line not stated here;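 note: phosphodiesterase inhibitor Ro 20-1724 added with compounds to block cAMP breakdown; nearly all actives have a fitted effect of over 60% in size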
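Cells stably selected in G418 were plated at 2000/well, grown 16-24 hr, then given compounds in DMSO with the PDE inhibitor […] (300 uM solution added) for 30 min at 37C; cAMP was read by HTRF.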
RXFP1 ag = agonists of human relaxin receptor RXFP1 | Q9HBX9 | HEK293T-RXFP1 cAMP TR-FRET, 30 min; response scale: percent of porcine relaxin response, buffer zero | Potency, µM (titrated, usually from 57.5 µM), actives largely listed as activators | 0.3% of 370,000 active | AID 2676; active = well fitted activation curve with a large enough effect; inconclusive = small, poorly fitted or top-dose-only effect; note: nearly all actives have a fitted effect of over 60% in size
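cAMP rise read by TR-FRET after 30 min, 37C compound exposure (up to 58 uM) in RXFP1-transfected HEK293 cells with Ro 20174 present. EC50 from Hill-equation fits, with 29 nM porcine relaxin as 100% and buffer as basal.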
A number is an active result; - = inactive; ? = inconclusive; . = no result given; [ ] = remark or other dose. Rows were chosen to be rich in hits. Some 1.3% of all compounds tested hit in one or more screens of this group.

SMILES | Akt phos inh | RXFP1 antagonist | gsp antagonist | gsp ag | RXFP1 ag
COc1ccc(-c2cc(C(C)=O)c(C)n2CCC(=O)NCc2ccc(F)cc2)cc1 | . | - | . | . | -
CCS(=O)(=O)N1CCCC(C(=O)NC2CCCC2)C1 (stereo not given) | - | - | - | - | -
Cc1cc(C)n(-c2nc(Nc3ccccc3C)nc(-n3nc(C)cc3C)n2)n1 | . | . | . | . | -
CCOc1ccc(OCCOc2ccc(/C=C/C(=O)O)cc2OCC)cc1 | - | - | 20µM | -[15.4 µM] | -
COC(=O)c1sccc1NC(=O)CN(C)NS(=O)(=O)c1ccc(Cl)cc1 | - | - | - | - | -
CCn1cc2nc(SCc3cc(C)ccc3C)n(CCc3ccccc3)c(=O)c2n1 | . | . | . | . | -
Cc1cnc(Nc2nc3ccccc3o2)nc1C(=O)Nc1cccc(C(F)(F)F)c1 | -95% | - | - | - | -
COc1ccc(NC(=O)CSc2ncnc3c2cnn3CCc2ccccc2)cc1 | -132% | - | - | - | -
O=C(Nc1ncccn1)c1ccc([N+](=O)[O-])o1 | - | - | . | -[15.4 µM] | 18µM
CCOC(=O)N1CCN(C(=O)c2oc3ccc(S(=O)(=O)N4CC(C)CC(C)C4)cc3c2C)CC1 (stereo not given) | - | - | 35µM | - | -
Cc1nc(SC(C)C(=O)Nc2ccccc2Cl)cc(-c2ccccc2)n1 (stereo not given) | . | -72 | . | . | -
Cc1cc2oc(C(=O)N(Cc3ccco3)Cc3ccccc3Cl)c(C)c2cc1C | . | . | . | . | -
Cc1c(C(=O)NNc2cc(=O)n(C)c(=O)n2C)cccc1[N+](=O)[O-] | - | - | - | ? | 14.1µM
O=C(Nc1ccc(F)cc1)c1ccc2c(=O)n(CC3CCCO3)c(=S)[nH]c2c1 (stereo not given) | - | -68 | ? | ? | -
COCCN1CCn2c(nc3cc(NC(=O)NC4CCCCC4)ccc32)C1 | - | - | - | - | -
O=C(OCc1ccccc1)c1ccc(Br)o1 | -107% | - | - | - | -
O=C1c2ccccc2C(=O)c2c(/C=C/N3CCCCC3)ccnc21 | - | - | - | 8.9µM | .
O=C(CCl)Nc1nc(-c2ccco2)c(-c2ccco2)s1 | - | ? | ? | - | -
OCCCNc1cc(-c2ccccc2)nc2cc(-c3ccc(F)cc3)nn12 | - | - | 35µM | - | -
Cc1nc2ccccc2c2c1CC(C)S2 (stereo not given) | - | - | - | 8.9µM | -
COc1cc(/C=C2\SC(=O)N(CCN)C2=O)ccc1OS(=O)(=O)c1cc(C)ccc1C | - | -72.4 | - | -[15.4 µM] | -
CC(=O)Oc1ccc(C(=O)Nc2ccccc2NC(=O)c2ccc(OC(C)=O)cc2)cc1 | - | - | 25µM | - | -
Cc1ccc(-n2ncc3c(NCCCn4ccnc4)ncnc32)cc1 | . | - | . | . | -
Cc1cccc(N2CCN(C3(c4ccccc4)C(=O)c4ccccc4C3=O)CC2)c1C | . | . | . | . | -
O=C(NCc1ccccc1)c1c2c(nc3ccccc13)C(=O)N(C1CCCCC1)C2 | . | - | . | . | -
SMILES | Akt phos inh | RXFP1 antagonist | gsp antagonist | gsp ag | RXFP1 ag
COc1cc2cc(CN(CCCN3CCOCC3)Cc3nnnn3Cc3ccccc3)c(=O)[nH]c2cc1OC | - | - | 8.9µM | -[15.4 µM] | -
Cc1ccc(Cl)cc1NC(=O)CSc1ccc(C(=O)O)cn1 | . | - | . | . | -
CC[C@@H](CO)NCCN[C@@H](CC)CO | . | - | . | . | .
N#Cc1cc(-c2ccc(Cl)cc2)cn(Cc2c(Cl)cccc2Cl)c1=O | -95% | - | - | - | -
CC(C)C(=O)NCCc1nc2ccccc2n1CCCOc1ccc(Cl)cc1 | - | - | - | - | -
COc1ccc(OCC2c3cc(OC)c(OC)cc3CCN2C(=O)COc2ccc(Cl)cc2Cl)cc1 (stereo not given) | . | . | . | . | -
O=C(Nc1ccc2c(c1)nc1n2CCN(Cc2ccccc2)C1)NC1CCCCC1 | -90.5% | - | - | - | -
COC(=O)c1ccc(NC(=O)Cn2ccn3nc(-c4ccc(OC)cc4)cc3c2=O)cc1 | . | - | . | . | -
Cc1cc(-c2ccc(S(=O)(=O)NCc3ccccc3Cl)s2)on1 | . | - | . | . | -
CCOc1ccc(-c2nonc2NC(=O)c2oc3ccc(Cl)cc3c2C)cc1 | . | - | . | . | -
